Measurements from PubChem BioAssay.
Values without a mark were called inactive. This is one part of the list. Calls of active or inactive are those of the source.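 The calls were made as follows, unless noted: active = mean inhibition across three repeats above about 21% taken from the earlier screen (limit read from the data); inactive = the rest.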

Key:
[1] = reduced OD of T4-infected AddAB+ E. coli – absorbance, E. coli V3065, T4 phage, triplicate, AddAB inhibitor project, confirmation (AID 488942;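 active = mean inhibition above a set limit taken from the earlier primary screen, cut at about 13% in these data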;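 also: higher means less bacterial growth since AddAB block lets phage replicate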); conditions: E. coli V3065 expressing H. pylori AddAB, at 11.9 µM, stronger effect = higher value, T4 phage with gene 2 nonsense mutations
[2] = reduced OD of phage-infected RecBCD+ V66 E. coli – absorbance, mutant T4 phage, counter-screen for AddAB inhibitor project (AID 488955;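 active = mean inhibition above the mean of solvent-only control wells plus 3 SD, cut at about 4% in these data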;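 also: optical density read after an 18 h incubation at 37 °C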); conditions: OD growth, at 11.9 µM, stronger effect = higher value
[3] = bacterial growth inhibitors – absorbance, counter-screen for AddAB inhibitor project, confirmation (AID 488956; in the data active = inhibition above about 25%); conditions: bacterial viability, absorbance (AddAB counterscreen); at 11.9 µM; stronger effect = higher value
[4] = reduced OD of V66 E. coli with T4 gene 2 phage – absorbance, RecBCD inhibitor project, confirmation (AID 651982;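 active = mean inhibition over triplicates exceeding the hit threshold derived in the original primary screen, cut at about 11% in these data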); conditions: E. coli V66 + T4 2- phage, growth OD; at 11.9 µM; stronger effect = higher value
[5] = bacterial growth inhibition – absorbance, high throughput, counter-screen for RecBCD inhibitor project (AID 651983; in the data active = inhibition above about 20%;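 also: E. coli strain V66 grown with compound alone and no phage infection; 0% = bacteria with DMSO vehicle only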); conditions: E. coli viability, absorbance (OD) growth; at 11.9 µM; stronger effect = higher value
[6] = reduced optical density, T4-challenged addAB+ bacteria – absorbance, E. coli V3065, T4 phage, counter-screen for RecBCD inhibitor project, confirmation (AID 651984;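 active = mean inhibition above the solvent-only control wells' mean plus 3 SD, cut at about 22% in these data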;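 also: higher means less bacterial growth from phage killing when AddAB is blocked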); conditions: E. coli expressing H. pylori AddAB + T4 phage, OD growth; at 11.9 µM; stronger effect = higher value; gene 2 mutant T4, recBCD-deleted host
[7] = biological target: Serine protease HTRA1 (Homo sapiens) (UniProt Q92743); experiment: confirming inhibition of human HTRA1 – biochemical, fluorescence polarization, confirmation (AID 540248;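 active = mean inhibition over three repeats above a set limit taken from the earlier primary screen, cut at about 37% in these data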;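 also: 0% = HTRA1 with DMSO and 100% = wells lacking HTRA1; inhibitors block probe binding so polarization drops and inhibition rises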); conditions: recombinant HTRA1, FP-rhodamine activity-based probe, at 5.96 µM, stronger effect = higher value
[8] = biological target: (Lyso)-N-acylphosphatidylethanolamine lipase (Mus musculus) (UniProt Q8VD66); experiment: mouse ABHD4 hydrolase blockers, triplicate – biochemical, fluorescence polarization, confirmation (AID 720658;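 active = mean inhibition across replicates above the hit cutoff set in the primary screen, cut at about 30% in these data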;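 also: 0% = wild-type ABHD4 with DMSO and 100% = catalytically dead S159A mutant with DMSO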); conditions: purified mABHD4, FP-Rh probe fluorescence polarization; at 8.92 µM; stronger effect = higher value
Sequence of (Lyso)-N-acylphosphatidylethanolamine lipase (Mus musculus) (Q8VD66 whole entry, looked up): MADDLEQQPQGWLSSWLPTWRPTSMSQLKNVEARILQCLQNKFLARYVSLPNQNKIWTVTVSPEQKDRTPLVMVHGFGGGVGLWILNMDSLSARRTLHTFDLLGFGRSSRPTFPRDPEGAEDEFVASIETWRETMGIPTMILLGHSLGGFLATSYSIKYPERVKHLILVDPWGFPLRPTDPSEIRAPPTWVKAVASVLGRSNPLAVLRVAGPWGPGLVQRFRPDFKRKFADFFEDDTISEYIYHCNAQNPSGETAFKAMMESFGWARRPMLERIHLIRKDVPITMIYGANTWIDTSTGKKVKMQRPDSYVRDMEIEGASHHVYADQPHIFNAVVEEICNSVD

[9] = biological target: Toll-like receptor 9 (Homo sapiens) (UniProt Q9NR96); experiment: disruptors of TLR9 binding to MyD88 – cell-based, CHO, BLA complementation, fluorescence, triplicate, confirmation (AID 540250); conditions: CCF4 FRET ratio, at 4.98 µM, stronger effect = higher value;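 also: blue over green emission ratio reports constitutive TLR9 MyD88 association via BLA complementation; 0% = DMSO vehicle wells and 100% = clavulanate BLA inhibitor wells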
Sequence of Toll-like receptor 9 (Homo sapiens) (Q9NR96 whole entry, looked up): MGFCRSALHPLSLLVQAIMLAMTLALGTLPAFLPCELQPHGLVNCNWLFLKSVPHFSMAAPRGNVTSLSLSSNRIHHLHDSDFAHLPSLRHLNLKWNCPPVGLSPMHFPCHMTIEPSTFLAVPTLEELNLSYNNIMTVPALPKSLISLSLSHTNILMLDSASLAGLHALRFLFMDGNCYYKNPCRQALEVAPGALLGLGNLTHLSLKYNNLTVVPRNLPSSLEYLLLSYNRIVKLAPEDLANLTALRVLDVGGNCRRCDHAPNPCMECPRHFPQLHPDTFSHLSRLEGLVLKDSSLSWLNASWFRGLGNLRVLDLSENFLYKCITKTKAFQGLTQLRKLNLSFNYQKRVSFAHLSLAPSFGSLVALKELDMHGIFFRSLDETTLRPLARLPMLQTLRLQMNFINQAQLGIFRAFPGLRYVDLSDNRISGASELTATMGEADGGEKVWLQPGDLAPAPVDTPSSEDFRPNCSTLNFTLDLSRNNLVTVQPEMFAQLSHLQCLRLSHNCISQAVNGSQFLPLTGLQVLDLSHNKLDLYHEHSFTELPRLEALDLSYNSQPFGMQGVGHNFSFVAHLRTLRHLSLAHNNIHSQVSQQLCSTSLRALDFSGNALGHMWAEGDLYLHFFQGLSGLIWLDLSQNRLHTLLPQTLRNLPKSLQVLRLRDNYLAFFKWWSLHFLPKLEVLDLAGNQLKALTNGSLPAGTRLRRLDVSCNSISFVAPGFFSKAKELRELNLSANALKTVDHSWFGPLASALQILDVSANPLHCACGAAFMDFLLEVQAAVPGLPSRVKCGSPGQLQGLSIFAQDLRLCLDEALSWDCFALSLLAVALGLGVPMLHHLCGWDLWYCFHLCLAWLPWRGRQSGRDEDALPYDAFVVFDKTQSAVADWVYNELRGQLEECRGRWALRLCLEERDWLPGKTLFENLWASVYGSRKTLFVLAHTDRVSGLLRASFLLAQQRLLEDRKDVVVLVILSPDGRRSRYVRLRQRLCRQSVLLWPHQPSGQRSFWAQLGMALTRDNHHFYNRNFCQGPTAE

[10] = BLA reporter readout interference – cell-based, fluorescence, artefact control for TLR9-MyD88 binding inhibitor project (AID 540251;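 active = mean inhibition above a 50% cutoff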;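 also: counterscreen of TLR9-MyD88 hits on CMV-driven BLA in CHO-K1 cells; 0% = DMSO alone and 100% = clavulanate blocking BLA; higher means less blue over green ratio so more BLA blockade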); conditions: CHO-BLA cells, CCF4 FRET ratio, at 4.98 µM, stronger effect = higher value
[11] = CHO cell viability loss – luminescence, single concentration, cytotoxicity control for TLR9-MyD88 binding inhibitor project (AID 588336; in the data active = inhibition above about 11%); conditions: TLR9-MyD88 CHO cells cytotoxicity, at 4.98 µM, stronger effect = higher value
[12] = biological target: Receptor-interacting serine/threonine-protein kinase 2 (Homo sapiens) (UniProt O43353); experiment: inhibitors of RIPK2 association with NOD2 – fluorescence, CHO cells, BLA complementation, triplicate, confirmation (AID 624370;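 active = mean inhibition across replicates above a set limit taken from the earlier primary screen, cut at about 21% in these data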;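 also: 0% = DMSO-only wells and the high end = clavulanate BLA-blocked wells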); conditions: CCF4 FRET, at 4.98 µM, stronger effect = higher value
Sequence of Receptor-interacting serine/threonine-protein kinase 2 (Homo sapiens) (O43353 whole entry, looked up): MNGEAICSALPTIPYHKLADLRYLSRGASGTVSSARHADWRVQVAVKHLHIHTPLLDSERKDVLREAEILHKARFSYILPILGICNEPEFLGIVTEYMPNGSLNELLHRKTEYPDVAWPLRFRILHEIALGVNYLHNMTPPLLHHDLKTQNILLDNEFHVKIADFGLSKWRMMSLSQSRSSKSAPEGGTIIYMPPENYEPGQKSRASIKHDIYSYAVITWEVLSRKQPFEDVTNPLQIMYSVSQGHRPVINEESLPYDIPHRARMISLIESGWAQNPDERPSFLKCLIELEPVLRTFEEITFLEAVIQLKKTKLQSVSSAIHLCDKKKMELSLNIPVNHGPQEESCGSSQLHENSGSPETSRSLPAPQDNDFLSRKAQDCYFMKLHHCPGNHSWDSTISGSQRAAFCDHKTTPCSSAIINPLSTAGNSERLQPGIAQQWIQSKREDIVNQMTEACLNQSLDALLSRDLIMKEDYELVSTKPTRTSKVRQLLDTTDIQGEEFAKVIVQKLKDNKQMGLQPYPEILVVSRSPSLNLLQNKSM

[13] = BLA reporter readout interference – cell-based, CHO-K1 CMV-bla, CCF4 FRET, fluorescence, artefact control for NOD2-RIPK2 interaction inhibitor project, confirmation (AID 624371;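 active = mean inhibition above the low-control mean inhibition plus three low-control SD, cut at about 11% in these data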;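 also: 0% = DMSO only wells and 100% = clavulanate high control wells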); conditions: CCF4 FRET ratio, counterscreen, at 4.98 µM, stronger effect = higher value
[14] = BSA probe fluorescence interference – biochemical, TAMRA-labeled BSA, counter-screen for TCR-CD3 interaction inhibitor project (AID 652035; in the data active = inhibition above about 23%;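 also: 0% = buffer low control and 100% = reference high control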); conditions: TAMRA-labeled BSA probe fluorescence counterscreen; at 9.4 µM; stronger effect = higher value
[15] = tested on: T-cell receptor (TCR)-CD3 interaction, human; experiment: blockers of TCR binding to CD3 – biochemical, fluorescence, TAMRA-labeled TCR probe, confirmation (AID 652036; in the data active = inhibition above about 19%); conditions: TAMRA-labeled TCR probe fluorescence binding assay; at 9.4 µM; stronger effect = higher value
[16] = StAR promoter reporter inhibitors, counter-screen for LRH-1 inverse agonist project, cell-based, luminescence, high throughput (AID 651611; in the data active = inhibition above about 28%); conditions: StAR promoter luciferase reporter counterscreen, at 3.6 µM, stronger effect = higher value
[17] = biological target: Nuclear receptor subfamily 5 group A member 2 (Homo sapiens) (UniProt O00482); experiment: NR5A2 activity suppression in reporter cells – cell-based, luminescence, confirmation (AID 651613; in the data active = inhibition above about 42%;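 also: HEK293T cells co-transfected with LRH-1 and StAR promoter luciferase reporter; 0% = vehicle wells and 100% = parental cells lacking receptor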); conditions: cell-based LRH-1 luciferase reporter, inverse agonism; at 3.6 µM; stronger effect = higher value
Sequence of Nuclear receptor subfamily 5 group A member 2 (Homo sapiens) (O00482 whole entry, looked up): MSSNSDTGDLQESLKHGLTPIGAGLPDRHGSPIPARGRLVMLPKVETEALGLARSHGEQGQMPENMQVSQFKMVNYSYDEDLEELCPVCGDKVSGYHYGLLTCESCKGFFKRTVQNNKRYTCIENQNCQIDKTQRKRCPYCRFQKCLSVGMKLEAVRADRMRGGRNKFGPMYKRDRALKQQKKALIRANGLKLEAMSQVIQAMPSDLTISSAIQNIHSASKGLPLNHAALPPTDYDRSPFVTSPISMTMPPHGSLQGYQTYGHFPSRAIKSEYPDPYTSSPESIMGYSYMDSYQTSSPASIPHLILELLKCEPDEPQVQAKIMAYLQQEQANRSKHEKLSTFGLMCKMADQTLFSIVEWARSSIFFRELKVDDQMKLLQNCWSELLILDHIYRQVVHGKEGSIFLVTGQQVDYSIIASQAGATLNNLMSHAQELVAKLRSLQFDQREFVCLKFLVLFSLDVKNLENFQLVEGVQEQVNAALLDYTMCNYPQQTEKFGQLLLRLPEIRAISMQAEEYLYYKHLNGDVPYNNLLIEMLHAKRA

[18] = biological target: Steroidogenic factor 1 (Homo sapiens) (UniProt Q13285); experiment: inverse agonism at SF1 nuclear receptor – cell-based, luminescence, high throughput, counter-screen for LRH-1 inverse agonist project (AID 651614; in the data active = inhibition above about 44%;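 also: cells cotransfected with StAR promoter reporter and SF1 expression vector; 0% = vehicle on cells with receptor and 100% = vehicle on cells lacking receptor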); conditions: cell-based SF1 luciferase reporter, at 3.6 µM, stronger effect = higher value
Sequence of Steroidogenic factor 1 (Homo sapiens) (Q13285 whole entry, looked up, the tested form may be a part): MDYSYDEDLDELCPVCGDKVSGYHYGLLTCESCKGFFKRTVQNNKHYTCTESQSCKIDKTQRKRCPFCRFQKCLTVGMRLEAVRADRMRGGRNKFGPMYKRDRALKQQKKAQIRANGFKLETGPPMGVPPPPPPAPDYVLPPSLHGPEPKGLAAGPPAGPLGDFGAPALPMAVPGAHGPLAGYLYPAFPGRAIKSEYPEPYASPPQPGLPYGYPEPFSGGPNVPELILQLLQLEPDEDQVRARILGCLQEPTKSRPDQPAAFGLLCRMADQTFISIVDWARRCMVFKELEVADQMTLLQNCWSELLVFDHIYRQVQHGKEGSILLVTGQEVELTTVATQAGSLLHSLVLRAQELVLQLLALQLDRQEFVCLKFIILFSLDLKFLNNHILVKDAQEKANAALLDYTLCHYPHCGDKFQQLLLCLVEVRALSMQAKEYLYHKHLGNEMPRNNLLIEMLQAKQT

[19] = compounds suppressing VP16-driven luciferase signal – cell-based, luminescence, high throughput, counter-screen for LRH-1 inverse agonist project (AID 651615; in the data active = inhibition above about 33%); conditions: Gal4-VP16 luciferase reporter cells, at 3.6 µM, stronger effect = higher value
[20] = VP16-driven transactivation reporter suppression – cell-based, luminescence, HEK293, counter-screen for COUP-TFII antagonist project (AID 687007; in the data active = inhibition above about 13%); conditions: HEK293 Gal4-VP16 luciferase reporter, at 8.5 µM, stronger effect = higher value
[21] = biological target: COUP transcription factor 2 (Homo sapiens) (UniProt P24468); experiment: retest of COUP-TFII reporter suppressors – cell-based, luciferase reporter, HEK293, triplicate, confirmation (AID 687008;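 active = mean inhibition over three repeats above a set limit taken from the earlier primary screen, cut at about 38% in these data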;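 also: 100% = cells given the luciferase reporter alone without the COUP-TF2 vector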); conditions: HEK293 NGFI-A luciferase reporter, luminescence; at 8.5 µM; stronger effect = higher value
Sequence of COUP transcription factor 2 (Homo sapiens) (P24468 whole entry, looked up, the tested form may be a part): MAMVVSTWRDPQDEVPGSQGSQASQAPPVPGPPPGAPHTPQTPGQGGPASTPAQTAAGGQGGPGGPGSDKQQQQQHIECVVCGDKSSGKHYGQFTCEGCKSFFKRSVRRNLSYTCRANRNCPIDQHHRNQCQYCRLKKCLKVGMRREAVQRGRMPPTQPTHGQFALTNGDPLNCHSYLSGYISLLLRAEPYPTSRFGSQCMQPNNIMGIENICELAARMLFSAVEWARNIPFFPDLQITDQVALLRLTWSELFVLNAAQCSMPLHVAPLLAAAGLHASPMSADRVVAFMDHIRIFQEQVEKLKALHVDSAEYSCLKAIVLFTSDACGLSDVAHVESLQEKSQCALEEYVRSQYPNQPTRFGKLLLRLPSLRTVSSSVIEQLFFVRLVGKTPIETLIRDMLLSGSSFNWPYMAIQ

[22] = biological target: Nuclear receptor coactivator 3 (Homo sapiens) (UniProt Q9Y6Q9); experiment: NCOA3 GAL4-fusion reporter inhibition – cell-based, luminescence, quadruplicate, confirmation (AID 588792;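 active = mean inhibition over 43.08%, the solvent-only control mean plus 3 SD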;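 also: 0% = DMSO treated cells and 100% = gossypol at 36 µM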); conditions: HEK293 GAL4-SRC3 luciferase reporter, at 3.6 µM, stronger effect = higher value
[23] = tested on: transactivating tegument protein VP16 (Human herpesvirus 1), Gal4-VP16 luciferase reporter; experiment: repression of VP16-driven luciferase reporter – cell-based, luminescence, high throughput, counter-screen for SRC3 inhibitor project (AID 588794; in the data active = inhibition above about 30%); conditions: mammalian cells, at 3.6 µM, stronger effect = higher value
[24] = biological target: Nuclear receptor coactivator 1 (Homo sapiens) (UniProt Q15788); experiment: NCOA1 GAL4-fusion reporter inhibition – cell-based, luminescence, quadruplicate, confirmation (AID 588820;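 active = mean inhibition above 46.68%, the untreated control wells mean plus 3 SD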;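 also: 0% = DMSO wells and 100% = gossypol 36 µM treated wells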); conditions: HEK293 GAL4-SRC1 luciferase reporter, at 3.6 µM, stronger effect = higher value
[25] = repression of VP16-driven luciferase reporter – cell-based, luminescence, high throughput, counter-screen for SRC1 inhibitor project (AID 588824; in the data active = inhibition above about 25%); conditions: cell-based VP16 transactivation luciferase luminescence; at 3.6 µM; stronger effect = higher value
[26] = tested on: transactivating tegument protein VP16 (Human herpesvirus 1); experiment: compounds suppressing VP16-driven luciferase signal – cell-based, luminescence, single concentration, counter-screen for SRC2 inhibitor project (AID 652007; in the data active = inhibition above about 36%); conditions: cell-based VP16 transactivation luciferase reporter, at 8.9 µM, stronger effect = higher value
[27] = biological target: Nuclear receptor coactivator 2 (Homo sapiens) (UniProt Q15596); experiment: inhibition of GAL4-SRC2 driven luciferase expression – cell-based, luminescence, HEK293, triplicate, confirmation (AID 652008;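 active = mean inhibition above 46.5%, the solvent-only control mean plus 3 SD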;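 also: 0% = DMSO-treated cells and 100% = Gossypol at 36 µM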); conditions: HEK293 GAL4-SRC2 luciferase reporter, at 8.9 µM, stronger effect = higher value
Sequence of Nuclear receptor coactivator 2 (Homo sapiens) (Q15596 whole entry, looked up, the tested form may be a part): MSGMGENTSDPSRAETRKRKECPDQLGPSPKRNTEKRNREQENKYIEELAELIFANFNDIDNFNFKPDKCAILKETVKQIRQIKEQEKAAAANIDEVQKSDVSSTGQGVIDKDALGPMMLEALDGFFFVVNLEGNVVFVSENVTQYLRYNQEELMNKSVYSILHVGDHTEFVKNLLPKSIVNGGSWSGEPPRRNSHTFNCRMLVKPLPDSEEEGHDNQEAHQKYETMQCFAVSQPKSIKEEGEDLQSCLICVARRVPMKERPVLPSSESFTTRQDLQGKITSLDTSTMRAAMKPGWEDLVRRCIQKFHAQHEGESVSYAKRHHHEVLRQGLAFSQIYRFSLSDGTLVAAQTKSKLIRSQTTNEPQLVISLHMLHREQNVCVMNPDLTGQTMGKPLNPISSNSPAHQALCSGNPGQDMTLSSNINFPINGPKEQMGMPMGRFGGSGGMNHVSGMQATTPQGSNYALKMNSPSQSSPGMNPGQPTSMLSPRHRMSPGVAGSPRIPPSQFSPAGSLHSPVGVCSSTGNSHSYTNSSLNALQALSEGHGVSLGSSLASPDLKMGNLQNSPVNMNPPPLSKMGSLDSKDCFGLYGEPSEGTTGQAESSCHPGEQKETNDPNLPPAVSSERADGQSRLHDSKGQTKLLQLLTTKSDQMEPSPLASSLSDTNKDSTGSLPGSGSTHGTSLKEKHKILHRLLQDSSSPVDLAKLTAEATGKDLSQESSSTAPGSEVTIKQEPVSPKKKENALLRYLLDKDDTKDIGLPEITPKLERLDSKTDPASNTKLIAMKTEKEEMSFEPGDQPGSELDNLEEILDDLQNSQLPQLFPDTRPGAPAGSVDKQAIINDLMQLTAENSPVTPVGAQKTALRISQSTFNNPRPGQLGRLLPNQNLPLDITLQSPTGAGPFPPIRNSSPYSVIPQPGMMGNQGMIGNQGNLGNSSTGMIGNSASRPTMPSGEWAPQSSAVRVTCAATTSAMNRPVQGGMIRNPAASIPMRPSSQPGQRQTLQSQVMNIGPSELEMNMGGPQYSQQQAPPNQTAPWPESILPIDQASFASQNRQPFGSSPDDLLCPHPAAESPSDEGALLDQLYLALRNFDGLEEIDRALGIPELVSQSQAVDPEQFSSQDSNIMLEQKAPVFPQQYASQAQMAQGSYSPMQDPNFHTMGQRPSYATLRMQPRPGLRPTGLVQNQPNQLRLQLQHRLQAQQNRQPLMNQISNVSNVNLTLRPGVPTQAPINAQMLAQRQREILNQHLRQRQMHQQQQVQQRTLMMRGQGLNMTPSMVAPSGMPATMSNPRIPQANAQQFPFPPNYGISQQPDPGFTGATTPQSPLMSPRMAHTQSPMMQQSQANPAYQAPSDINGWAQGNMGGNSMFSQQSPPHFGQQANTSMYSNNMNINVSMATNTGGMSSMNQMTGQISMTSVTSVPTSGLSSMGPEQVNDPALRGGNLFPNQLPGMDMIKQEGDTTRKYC

O=C1CCC(=O)N(O)CCCCCNC(=O)CCC(=O)N(O)CCCCCNC(=O)CCC(=O)N(O)CCCCCN1
inhibition [1]: 31% (active)
inhibition [2]: 24.5% (active)
inhibition [3]: 17.4%
inhibition [4]: 19.5% (active)
inhibition [5]: 25% (active)
inhibition [6]: 29.4% (active)

C=CCNC(=O)c1cc(-c2ccccc2O)on1
inhibition [1]: -1.87%
inhibition [2]: 1.86%
inhibition [3]: 0.32%

Brc1ccccc1C1Nc2cccc3cccc(c23)N1
inhibition [7]: 2.05%
inhibition [8]: 42.5% (active)

CC(=O)N1CCN(c2ccc(NCc3ccc(C(C)C)cc3)cc2)CC1
inhibition [7]: 12.7%

O=[N+]([O-])c1ccc(N/N=C/c2ccccc2)cc1
inhibition [9]: 13.7%
inhibition [10]: 10.7%
inhibition [11]: 3.89%
inhibition [12]: 17.7%
inhibition [13]: 20% (active)

CC(=N\NC(=O)c1cc(Br)ccc1O)/C(=N/O)C(=O)Nc1ccccc1
inhibition [7]: 55.9% (active)
inhibition [14]: -21.4%
inhibition [15]: 16.5%

O=[N+]([O-])c1c(NCCO)cc(Sc2nc3ccccc3s2)c2nonc12
inhibition [9]: 71.1% (active)
inhibition [10]: 17.3%
inhibition [11]: 98.7% (active)

CS(=O)(=O)c1sc2nc(-c3ccccc3)cc(-c3ccccc3)c2c1N
inhibition [9]: 31.1% (active)
inhibition [10]: 31.6%
inhibition [11]: -0.85%

COc1cccc2c1C(=O)c1c(O)c3c(c(O)c1C2=O)CC(O)(C(C)=NNC(=O)c1ccc(Cl)c(Cl)c1)CC3OC1CC(N)C(O)C(C)O1 (centres undefined)
inhibition [7]: 69.6% (active)
inhibition [16]: 72.7% (active)
inhibition [17]: 75.1% (active)
inhibition [18]: 94.8% (active)
inhibition [19]: 65.9% (active)
inhibition [14]: 159% (active)
inhibition [15]: 126% (active)
inhibition [20]: 41.2% (active)
inhibition [21]: 32.5%

CC(=O)Nc1ccc(S(=O)(=O)Nc2ccc(N3CCCCC3)cc2)cc1
inhibition [7]: 63.4% (active)
inhibition [22]: -3.95%
inhibition [23]: 0.96%
inhibition [24]: 4.11%
inhibition [25]: 2.83%
inhibition [26]: -15.4%
inhibition [27]: 14.9%

CNC(=S)N/N=C/c1ccc(OCc2ccccc2)c(Br)c1
inhibition [9]: 27.6% (active)
inhibition [10]: 27.6%
inhibition [11]: 43.4% (active)
inhibition [12]: 54.2% (active)
inhibition [13]: 52.8% (active)

Cc1cccc(CS(=O)(=O)c2ncc(Cl)c(C(=O)Nc3ccc(F)cc3)n2)c1
inhibition [9]: 38.1% (active)
inhibition [10]: 20.7%
inhibition [11]: 99.1% (active)
inhibition [12]: 82.9% (active)
inhibition [13]: 31.5% (active)
inhibition [26]: 69.8% (active)
inhibition [27]: 80.6% (active)
